Measured values from ChEMBL document CHEMBL1961873, “Compounds: GSK PKIS; Assays: Nanosyn kinase panel” (2012).

How the values were obtained:
[1] = tested on: Tyrosine-protein kinase ABL1 (Homo sapiens), P00519 [T315I]; settings: at 1 µM
[2] = tested on: Tyrosine-protein kinase ABL1 (Homo sapiens), P00519 [Y253F]; settings: at 0.1 µM
[3] = tested on: Tyrosine-protein kinase ABL1 (Homo sapiens), P00519 [Y253F]; settings: at 1 µM
[4] = target: Tyrosine-protein kinase ABL1 (Homo sapiens) (UniProt P00519); settings: at 0.1 µM
[5] = target: Tyrosine-protein kinase ABL1 (Homo sapiens) (UniProt P00519); settings: at 1 µM
[6] = target: ALK tyrosine kinase receptor (Homo sapiens) (UniProt Q9UM73); settings: at 0.1 µM
[7] = target: ALK tyrosine kinase receptor (Homo sapiens) (UniProt Q9UM73); settings: at 1 µM
[8] = target: Tyrosine-protein kinase ABL2 (Homo sapiens) (UniProt P42684); settings: at 0.1 µM
[9] = target: Tyrosine-protein kinase ABL2 (Homo sapiens) (UniProt P42684); settings: at 1 µM
[10] = target: Tyrosine-protein kinase receptor UFO (Homo sapiens) (UniProt P30530); settings: at 0.1 µM
[11] = target: Tyrosine-protein kinase receptor UFO (Homo sapiens) (UniProt P30530); settings: at 1 µM
[12] = target: Tyrosine-protein kinase Blk (Homo sapiens) (UniProt P51451); settings: at 0.1 µM
[13] = target: Tyrosine-protein kinase Blk (Homo sapiens) (UniProt P51451); settings: at 1 µM
[14] = target: T1, Cytoplasmic tyrosine-protein kinase BMX (Homo sapiens) (UniProt P51813); settings: at 0.1 µM
T1 sequence (whole entry): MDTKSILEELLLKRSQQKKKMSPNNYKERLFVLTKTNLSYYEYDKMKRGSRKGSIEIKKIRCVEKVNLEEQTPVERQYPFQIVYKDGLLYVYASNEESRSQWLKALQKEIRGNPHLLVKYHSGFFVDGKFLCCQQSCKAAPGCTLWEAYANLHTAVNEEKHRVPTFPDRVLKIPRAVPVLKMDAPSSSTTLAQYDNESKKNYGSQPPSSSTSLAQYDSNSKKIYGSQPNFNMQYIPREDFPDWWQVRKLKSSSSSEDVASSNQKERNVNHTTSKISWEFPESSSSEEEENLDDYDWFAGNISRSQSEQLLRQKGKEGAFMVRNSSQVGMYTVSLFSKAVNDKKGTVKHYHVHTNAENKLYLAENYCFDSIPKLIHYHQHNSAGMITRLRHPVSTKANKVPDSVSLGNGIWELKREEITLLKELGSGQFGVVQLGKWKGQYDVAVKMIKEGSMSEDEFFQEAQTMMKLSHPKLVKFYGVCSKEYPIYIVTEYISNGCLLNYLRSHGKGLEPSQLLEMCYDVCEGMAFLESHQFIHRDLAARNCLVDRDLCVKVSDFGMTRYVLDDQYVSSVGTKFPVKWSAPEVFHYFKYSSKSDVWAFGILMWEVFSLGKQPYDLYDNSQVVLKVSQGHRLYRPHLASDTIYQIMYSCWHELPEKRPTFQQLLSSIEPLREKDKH

[15] = target: T1, Cytoplasmic tyrosine-protein kinase BMX (Homo sapiens); settings: at 1 µM
[16] = target: Protein-tyrosine kinase 6 (Homo sapiens) (UniProt Q13882); settings: at 0.1 µM
[17] = target: Protein-tyrosine kinase 6 (Homo sapiens) (UniProt Q13882); settings: at 1 µM
[18] = target: Tyrosine-protein kinase BTK (Homo sapiens) (UniProt Q06187); settings: at 0.1 µM
[19] = target: Tyrosine-protein kinase BTK (Homo sapiens) (UniProt Q06187); settings: at 1 µM
[20] = target: Tyrosine-protein kinase CSK (Homo sapiens) (UniProt P41240); settings: at 0.1 µM;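 also: value given is the averaged percent inhibition of CSK kinase activity, from the GSK PKIS kinase inhibitor set screening panel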
Sequence of Tyrosine-protein kinase CSK (Homo sapiens) (P41240 2-450 limits assumed): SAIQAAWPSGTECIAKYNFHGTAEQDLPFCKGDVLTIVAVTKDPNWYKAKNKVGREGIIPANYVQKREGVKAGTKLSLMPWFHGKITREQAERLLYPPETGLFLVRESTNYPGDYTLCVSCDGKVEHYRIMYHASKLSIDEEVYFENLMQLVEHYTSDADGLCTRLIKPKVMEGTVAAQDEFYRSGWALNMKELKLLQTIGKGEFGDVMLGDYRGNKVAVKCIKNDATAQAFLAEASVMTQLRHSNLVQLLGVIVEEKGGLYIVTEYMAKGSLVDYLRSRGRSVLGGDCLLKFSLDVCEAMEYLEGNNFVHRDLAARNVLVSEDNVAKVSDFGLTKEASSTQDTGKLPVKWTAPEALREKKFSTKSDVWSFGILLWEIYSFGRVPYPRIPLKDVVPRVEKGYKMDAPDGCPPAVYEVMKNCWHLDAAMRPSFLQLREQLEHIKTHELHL

Sequence of Tyrosine-protein kinase receptor UFO (Homo sapiens) (P30530 whole entry): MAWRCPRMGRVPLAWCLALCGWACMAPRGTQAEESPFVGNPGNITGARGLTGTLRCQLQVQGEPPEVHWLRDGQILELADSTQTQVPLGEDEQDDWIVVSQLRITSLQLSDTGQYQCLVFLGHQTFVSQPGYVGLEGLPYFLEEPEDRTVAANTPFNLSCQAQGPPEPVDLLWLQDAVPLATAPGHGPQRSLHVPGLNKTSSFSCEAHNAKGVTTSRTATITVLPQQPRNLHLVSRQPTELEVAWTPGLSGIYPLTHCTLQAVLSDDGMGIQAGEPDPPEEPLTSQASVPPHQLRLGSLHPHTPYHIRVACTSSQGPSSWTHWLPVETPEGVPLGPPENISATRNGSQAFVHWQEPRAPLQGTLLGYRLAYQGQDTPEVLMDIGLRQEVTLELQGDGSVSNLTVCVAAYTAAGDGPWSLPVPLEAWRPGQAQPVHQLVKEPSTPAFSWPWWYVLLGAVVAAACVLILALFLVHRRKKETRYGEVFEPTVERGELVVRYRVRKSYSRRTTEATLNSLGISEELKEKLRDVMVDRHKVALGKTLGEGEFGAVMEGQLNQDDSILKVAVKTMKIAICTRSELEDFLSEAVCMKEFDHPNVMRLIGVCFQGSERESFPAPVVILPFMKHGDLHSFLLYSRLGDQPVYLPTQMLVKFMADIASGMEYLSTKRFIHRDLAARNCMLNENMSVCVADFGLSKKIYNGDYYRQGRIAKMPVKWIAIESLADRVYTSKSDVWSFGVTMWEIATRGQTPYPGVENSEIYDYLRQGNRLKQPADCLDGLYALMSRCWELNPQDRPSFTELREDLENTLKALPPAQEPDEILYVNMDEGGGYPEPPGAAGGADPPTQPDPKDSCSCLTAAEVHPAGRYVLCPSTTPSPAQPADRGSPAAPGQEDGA
Sequence of Tyrosine-protein kinase BTK (Homo sapiens) (Q06187 whole entry): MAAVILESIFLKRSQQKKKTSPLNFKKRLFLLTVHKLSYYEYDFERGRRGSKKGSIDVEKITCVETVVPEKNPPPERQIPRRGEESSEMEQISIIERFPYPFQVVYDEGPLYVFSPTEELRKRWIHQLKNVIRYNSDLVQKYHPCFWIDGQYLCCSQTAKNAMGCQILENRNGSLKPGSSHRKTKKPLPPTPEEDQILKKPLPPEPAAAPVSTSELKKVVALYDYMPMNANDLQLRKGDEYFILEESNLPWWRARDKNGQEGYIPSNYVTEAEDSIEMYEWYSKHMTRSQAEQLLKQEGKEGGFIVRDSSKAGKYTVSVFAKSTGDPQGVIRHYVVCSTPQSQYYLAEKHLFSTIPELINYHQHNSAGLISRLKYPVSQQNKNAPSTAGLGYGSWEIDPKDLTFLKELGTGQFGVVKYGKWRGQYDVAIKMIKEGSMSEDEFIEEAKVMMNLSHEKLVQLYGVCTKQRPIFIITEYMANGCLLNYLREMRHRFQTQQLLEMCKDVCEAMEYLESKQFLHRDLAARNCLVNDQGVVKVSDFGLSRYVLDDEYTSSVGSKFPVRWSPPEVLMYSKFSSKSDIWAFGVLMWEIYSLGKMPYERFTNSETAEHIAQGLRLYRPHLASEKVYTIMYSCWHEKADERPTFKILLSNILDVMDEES
Sequence of Tyrosine-protein kinase Blk (Homo sapiens) (P51451 2-505 limits assumed): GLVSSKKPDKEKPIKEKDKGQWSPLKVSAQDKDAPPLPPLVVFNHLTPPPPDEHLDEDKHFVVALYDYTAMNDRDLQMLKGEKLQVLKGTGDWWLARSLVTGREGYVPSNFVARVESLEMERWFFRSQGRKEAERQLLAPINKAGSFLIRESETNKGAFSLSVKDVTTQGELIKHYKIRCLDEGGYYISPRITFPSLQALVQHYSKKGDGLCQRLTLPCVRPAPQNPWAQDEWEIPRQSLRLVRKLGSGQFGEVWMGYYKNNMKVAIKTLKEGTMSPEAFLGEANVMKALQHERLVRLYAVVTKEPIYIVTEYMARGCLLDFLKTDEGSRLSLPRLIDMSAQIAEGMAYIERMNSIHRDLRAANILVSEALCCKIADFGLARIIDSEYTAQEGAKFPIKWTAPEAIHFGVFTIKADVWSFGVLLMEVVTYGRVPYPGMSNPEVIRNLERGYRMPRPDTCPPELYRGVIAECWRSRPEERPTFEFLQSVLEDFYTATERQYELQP
Sequence of Tyrosine-protein kinase ABL2 (Homo sapiens) (P42684 whole entry): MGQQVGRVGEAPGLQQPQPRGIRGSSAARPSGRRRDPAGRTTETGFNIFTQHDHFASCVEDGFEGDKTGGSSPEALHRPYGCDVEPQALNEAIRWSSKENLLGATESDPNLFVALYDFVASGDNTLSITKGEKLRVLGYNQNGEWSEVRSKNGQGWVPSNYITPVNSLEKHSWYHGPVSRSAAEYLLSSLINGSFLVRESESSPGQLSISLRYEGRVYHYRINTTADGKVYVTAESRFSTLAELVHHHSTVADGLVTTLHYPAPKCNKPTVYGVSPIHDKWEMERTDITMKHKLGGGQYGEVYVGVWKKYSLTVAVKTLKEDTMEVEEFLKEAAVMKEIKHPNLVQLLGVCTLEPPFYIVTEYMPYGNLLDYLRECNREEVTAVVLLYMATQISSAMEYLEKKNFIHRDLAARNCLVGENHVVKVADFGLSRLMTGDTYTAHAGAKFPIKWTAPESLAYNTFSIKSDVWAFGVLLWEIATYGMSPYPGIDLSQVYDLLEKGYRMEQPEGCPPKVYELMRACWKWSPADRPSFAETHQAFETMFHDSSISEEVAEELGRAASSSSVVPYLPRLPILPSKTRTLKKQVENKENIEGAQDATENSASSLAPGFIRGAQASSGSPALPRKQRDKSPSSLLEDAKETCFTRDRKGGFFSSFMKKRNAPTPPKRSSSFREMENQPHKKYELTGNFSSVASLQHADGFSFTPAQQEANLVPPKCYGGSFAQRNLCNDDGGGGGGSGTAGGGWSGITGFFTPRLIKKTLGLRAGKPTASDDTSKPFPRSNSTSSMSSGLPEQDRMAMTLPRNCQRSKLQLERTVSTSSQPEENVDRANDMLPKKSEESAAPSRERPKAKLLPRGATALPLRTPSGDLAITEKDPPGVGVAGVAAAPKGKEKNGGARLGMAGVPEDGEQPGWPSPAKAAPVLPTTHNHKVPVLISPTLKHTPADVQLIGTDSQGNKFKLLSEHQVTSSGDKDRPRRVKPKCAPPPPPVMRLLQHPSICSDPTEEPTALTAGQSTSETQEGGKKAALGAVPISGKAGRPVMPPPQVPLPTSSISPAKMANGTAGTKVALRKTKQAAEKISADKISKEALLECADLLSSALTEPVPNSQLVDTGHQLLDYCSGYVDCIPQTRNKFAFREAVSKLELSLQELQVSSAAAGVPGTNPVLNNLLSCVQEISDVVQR
Sequence of Protein-tyrosine kinase 6 (Homo sapiens) (Q13882 whole entry, looked up): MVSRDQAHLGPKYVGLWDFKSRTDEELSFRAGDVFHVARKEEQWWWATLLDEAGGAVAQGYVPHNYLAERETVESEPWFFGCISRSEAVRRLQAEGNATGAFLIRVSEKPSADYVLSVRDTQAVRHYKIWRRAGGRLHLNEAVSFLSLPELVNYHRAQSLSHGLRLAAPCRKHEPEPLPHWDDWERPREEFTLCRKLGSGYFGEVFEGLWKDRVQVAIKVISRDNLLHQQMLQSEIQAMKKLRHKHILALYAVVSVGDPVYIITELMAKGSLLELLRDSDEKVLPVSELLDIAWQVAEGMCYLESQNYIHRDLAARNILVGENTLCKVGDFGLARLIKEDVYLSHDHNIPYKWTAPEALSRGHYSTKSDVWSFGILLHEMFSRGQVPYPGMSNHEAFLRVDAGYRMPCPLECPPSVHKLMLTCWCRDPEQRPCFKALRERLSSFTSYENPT

Structure (SMILES)	inhibition [1] [%]	inhibition [2] [%]	inhibition [3] [%]	inhibition [4] [%]	inhibition [5] [%]	inhibition [6] [%]	inhibition [7] [%]	inhibition [8] [%]	inhibition [9] [%]	inhibition [10] [%]	inhibition [11] [%]	inhibition [12] [%]	inhibition [13] [%]	inhibition [14] [%]	inhibition [15] [%]	inhibition [16] [%]	inhibition [17] [%]	inhibition [18] [%]	inhibition [19] [%]	inhibition [20] [%]
CCCN1CCC=C(c2ccc(Nc3nc(Nc4ccccc4C(N)=O)c4cc[nH]c4n3)c(C)c2)C1	12.1	1.82	7.55	5.84	16.4	76.2	82.1	10	13	8.88	58.1	1.84	9.78	3.95	7.54	1.91	17.4	-2.03	-0.62	-1.32
NS(=O)(=O)c1cccc(-c2ccc3c(NC(=O)C4CC4)n[nH]c3c2)c1	25.3	2.68	27	-0.29	20.5	-1.84	-1.06	-1.16	1.08	1.32	2.37	-0.75	0.74	-2.14	0.66	-2.66	0.49	-0.13	-1.52	-7.29
COc1cc2ncn(-c3cc(OCc4ccccc4Cl)c(C(N)=O)s3)c2cc1OC	27.1	4.62	32.7	3.59	32.2	1.53	5.8	1.8	21.1	0.24	2.44	1	23.1	1.94	4.4	0.65	7.77	-0.87	1.14	0.5
O=C1Nc2ccc(C(=O)c3ccco3)cc2C1=Cc1cc(Cl)c(O)c(Cl)c1	8.5	5.68	17.9	4.71	21.5	3.92	20.8	5.9	15.3	-4.61	-5.53	3.04	19.1	-1.7	5.27	4.83	6.88	1.4	1.76	6.31
N#Cc1c(NC(=O)c2cccc3ccccc23)sc2c1CCCC2	3.27	5.89	5.73	2.91	9.14	2.92	2.25	3.88	9.55	-4.77	-1.11	1.28	2.44	3.61	2.91	3.4	3.17	-1.4	0.24	0.06
COc1cc(C)c(NC(=O)CN(C)C)cc1Nc1nc(Nc2cccc(F)c2C(N)=O)c2cc[nH]c2n1	0.49	3.3	-0.09	1.95	4.55	97.8	88.9	1.11	-0.02	17.6	63.7	0.68	4.45	0.07	2.64	3.06	23.8	0.31	0.16	1.05
Cc1cccc(-c2n[nH]cc2-c2ccc3ncccc3n2)n1	2.07	3.03	25.9	5.29	37.2	2.05	0.57	3.75	8	-0.81	0.83	1.31	3.22	3	0.92	0.3	2.48	-0.91	-1.51	-1.25
COC(=O)Nc1nc2cc(Oc3cccc(NC(=O)Nc4cc(C(F)(F)F)ccc4F)c3)ccc2[nH]1	12.6	5.16	19.8	0.82	24.6	-1	0.13	4.08	41.3	-0.41	1.25	-0.47	1.35	1.84	-1.52	-1.63	-2.33	-0.22	-0.18	-2.03
CCn1c(-c2nonc2N)nc2ccncc21	-0.3	-0.36	1.17	1.53	3.89	1.59	1.87	2.85	-1.97	-1.17	1.22	0.68	2.01	3.88	-0.38	-0.74	-3.65	-0.43	1.46	-1.68
CS(=O)(=O)Nc1ccc(N/C=C2\C(=O)Nc3ccccc32)cc1	18.3	-0.43	12	-0.3	11	-2.22	5.88	0.2	8.69	2.95	4.47	0.62	18.2	-1.58	0.63	-4.62	-2.23	-1.06	-0.9	-9.22
COc1cc2ncn(-c3cc(O[C@H](C)c4ccccc4Cl)c(C(N)=O)s3)c2cc1OC	57.9	11.5	47.1	7.25	47.2	4.18	19	4.99	37.2	-0.27	8.37	5.28	23.4	2.09	9.76	-0.56	3.6	1.78	6.48	4.29
COc1cc2c(cc1Nc1nc(N3CCc4ccccc43)c3cc[nH]c3n1)N(C(=O)CN(C)C)CC2	-1.44	1.21	3.71	2.76	7.27	90	85.3	2.02	5.11	3.85	21.4	0.59	4.28	-0.34	4.16	1.24	0.03	1.01	2.65	3.07
COc1cc2ncn(-c3cc(O[C@@H](C)c4ccccc4Cl)c(C(N)=O)s3)c2cc1OC	13.5	6.04	25.9	7.09	28.4	3.25	6.34	3.24	11.4	-8.48	-5.82	11.1	51.2	2.71	6.64	-0.13	7.91	-0.58	1.4	1.7
